Shown are actives, neighbours in structure and some others; about 1.6% of the full set was active somewhere.
Mito fusion yeast: mitochondrial division inhibition or fusion activation | S. cerevisiae fusion-defective mutant growth rescue, CellTiterGlo 48 h | AID 485298 | 0.23% of 320,000 active | Potency, µM (titrated, usually from 46.1 µM), inactives show at the highest dose growth rescue (activation), actives largely listed as activators; also: % of control where 0% means no effect; nearly all actives have a fitted effect of over 45% in size
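Read-out: ATP-based luminescence (CellTiterGlo, 10 min ambient) reporting growth of fusion-defective ts yeast after 48 hours at 37C on glycerol/ethanol YPEG medium in the presence of compound.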
FUS yeast rescue: suppressors of FUS proteinopathy in yeast. 0.24% of 390,000 active. Potency, µM (doses to about 76.6 µM), most hits filed as activators. S. cerevisiae FUS-expressing, growth rescue, OD600, 24 h;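 also: plate controls were DMSO vehicle for no effect and reference control for full effect; nearly all actives have a fitted effect of over 55% in size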
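Toxicity suppression screen in FUS-yeast. Cells induced with 2% galactose, starting OD 0.005, treated 24hr at 30C with compounds at multiple final concentrations; growth by OD600.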
gsp agonist: agonists of gsp mutant (McCune-Albright syndrome). 0.13% of 340,000 active. Potency, µM (top dose mostly 76.9 µM), for the others: at the highest dose activation (cAMP increase), most hits filed as activators. AID 624287. gsp mutant cells, cAMP HTRF, 30 min; active = well fitted activation curve with a large enough effect; inconclusive = small, poorly fitted or top-dose-only effect, or another doubt; inactive = no such curve, though single readings can be large or run the other way; cell line not stated here;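 also: phosphodiesterase inhibitor Ro 20-1724 added with compounds to block cAMP breakdown; nearly all actives have a fitted effect of over 60% in size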
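Cells stably selected in G418 were plated at 2000/well, grown 16-24 hr, then given compounds in DMSO with the PDE inhibitor […] (300 uM solution added) for 30 min at 37C; cAMP was read by HTRF.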
ALOX12 inh: blocks human arachidonate 12S-lipoxygenase; AID 1671190; P18054; 1.1% of 580,000 active; purified 12hLO, xylenol orange hydroperoxide absorbance; Potency, µM (titrated, usually from 108 µM), for the others: top-dose activity change, negative = inhibition, most hits filed as inhibitors; also: % is scaled to controls: 0 for no effect and ±100 for the full control effect
Target sequence (P18054 whole entry, looked up): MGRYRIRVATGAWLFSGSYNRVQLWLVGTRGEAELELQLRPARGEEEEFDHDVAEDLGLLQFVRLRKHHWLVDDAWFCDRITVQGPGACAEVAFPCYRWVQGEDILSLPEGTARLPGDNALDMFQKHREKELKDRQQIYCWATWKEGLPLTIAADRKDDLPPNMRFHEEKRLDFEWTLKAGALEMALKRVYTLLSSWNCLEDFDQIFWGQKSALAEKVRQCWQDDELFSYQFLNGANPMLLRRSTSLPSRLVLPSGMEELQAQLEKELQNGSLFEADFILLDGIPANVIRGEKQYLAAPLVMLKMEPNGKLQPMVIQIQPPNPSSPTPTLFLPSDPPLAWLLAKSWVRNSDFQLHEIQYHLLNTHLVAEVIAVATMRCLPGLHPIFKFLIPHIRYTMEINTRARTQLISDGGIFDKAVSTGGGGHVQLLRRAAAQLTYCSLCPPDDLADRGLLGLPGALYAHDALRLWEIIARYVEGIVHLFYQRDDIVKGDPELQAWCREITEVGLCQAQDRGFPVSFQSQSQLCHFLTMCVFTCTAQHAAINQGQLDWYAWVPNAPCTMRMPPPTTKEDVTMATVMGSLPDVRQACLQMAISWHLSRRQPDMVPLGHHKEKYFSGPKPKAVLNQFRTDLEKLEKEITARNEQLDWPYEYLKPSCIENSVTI
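Purified human 12hLO at 150 nM in 25 mM Hepes, 0.01% Triton X-100, pH 7.0, preincubated 15 min at room temperature with compound. Reaction started with 40 uM arachidonic acid, 30 min at room temperature. Hydroperoxide measured by Fe-xylenol orange, 573/405 nm absorbance ratio.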
gsp antagonist: antagonizes gsp, the McCune-Albright syndrome mutation; Potency, µM (series often up to 76.9 µM), for inactives: at the highest dose activity change, negative = inhibition, hits mostly inhibitors; AID 624288; gsp-mutant cells, cAMP HTRF, 30 min; 0.4% of 340,000 active; calls by dose curve; cell line not stated here;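 also: intracellular cAMP measured with PDE inhibitor Ro 20-1724 present during compound exposure; % is scaled to controls: 0 for no effect and ±100 for the full control effect; nearly all actives have a fitted effect of over 65% in size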
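G418-selected cells were plated in DMEM/10% FBS for 16-24 h at 37C, then treated with compounds plus the PDE inhibitor […] (300 uM solution added) for 30 min at 37C. Intracellular cAMP was measured by HTRF after 30 min lysis at room temperature.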
Numbers without * were called inactive; [ ] = remark or other dose. Unless noted, calls follow the shape of the dose curve; as a rule, active = well fitted curve in the direction sought with a large enough effect; inconclusive = small, poorly fitted or top-dose-only effect, or another doubt; inactive = no such curve, though single readings can be large; an effect the other way counts as inactive or inconclusive. Potency is read from the fitted curve at half-maximal effect.

For COc1ccc(C(=O)Nc2ccc(N3CCN(c4ccccc4)CC3)c(C(=O)O)c2)cc1 the results were FUS yeast rescue inactive and ALOX12 inh -25.4%.
For CCN1CCCC1CNCc1cccc(OC)c1OCc1ccccc1F (stereo not given) the results were Mito fusion yeast -6.6%, FUS yeast rescue inactive, gsp agonist 10.0%, ALOX12 inh 0.0% and gsp antagonist 4.2%.
Screening Cc1ccc(-n2nc3ccc(N)cc3n2)cc1C returned Mito fusion yeast -3.3%, FUS yeast rescue inactive, gsp agonist inconclusive, ALOX12 inh 44.7µM* and gsp antagonist 6.3%.
`O=C(/C=C(\O)c1ccccc1)C(=O)NNC(=O)c1ccccc1` gave Mito fusion yeast inconclusive, FUS yeast rescue inactive, gsp agonist -4.2%, ALOX12 inh 3.0% and gsp antagonist -9.7%.
For CCN(CC(=O)Nc1ccc(NC(C)=O)cc1)C(=O)/C=C/c1cn(-c2ccccc2)nc1-c1ccc(F)cc1 the results were Mito fusion yeast 7.2%, FUS yeast rescue inactive, gsp agonist -1.3%, ALOX12 inh -3.4% and gsp antagonist inconclusive.
For COc1cccc(-c2cnc3c(NC=O)cc(-c4cc(OC)c(OC)c(OC)c4)cn23)c1 the results were FUS yeast rescue 28.2µM* and ALOX12 inh -3.1%.
CCNC(=O)C(=O)N/N=C/c1cc([N+](=O)[O-])ccc1O was read as Mito fusion yeast 22.4µM*, FUS yeast rescue inactive, gsp agonist -1.0%[15.4 µM], ALOX12 inh -11.1% and gsp antagonist -4.2%.
Screening O=C(O)c1ccccc1N/N=C/c1cc(Br)cc(Br)c1O returned Mito fusion yeast 3.8%, FUS yeast rescue inactive, gsp agonist 4.0%[15.4 µM], ALOX12 inh 44.7µM* and gsp antagonist -25.9%.
O=C(Nc1cccnc1Cl)C1CCCCC1 was read as ALOX12 inh 12.5%.
For Cc1ccc(S(=O)(=O)N2[C@@H](c3ccc(C(C)(C)C)cc3)C(C(=O)O)=CC[C@H]2c2ccc(Cl)c(Cl)c2)cc1 the results were FUS yeast rescue inactive, ALOX12 inh 35.5µM* and gsp antagonist 4.3%.
O=C(O)Cc1sc(Nc2cccc3ccccc23)nc1-c1ccc(Cl)cc1 was read as Mito fusion yeast -26.6%, FUS yeast rescue inactive, gsp agonist -2.4%[15.4 µM], ALOX12 inh 44.7µM* and gsp antagonist -20.1%.
`Clc1ccc(N/N=C/c2cccc3ccccc23)cc1Cl` gave ALOX12 inh 5.01µM*.
For O=C1/C(=C\c2ccccn2)SC(=S)N1c1ccc(S(=O)(=O)Nc2nccs2)cc1 the results were Mito fusion yeast -0.2%, FUS yeast rescue inactive, gsp agonist 0.2%[15.4 µM], ALOX12 inh 144.9% and gsp antagonist 39.8µM*.
Screening Cc1cc(C)n2nc(SCC(=O)N3CCc4ccccc43)nc2n1 returned Mito fusion yeast 35.5µM*, gsp agonist 1.3%, ALOX12 inh 0.1% and gsp antagonist -8.8%.
For COc1nccnc1-c1cc(NCCN(C)C)nc2[nH]ccc12 the results were ALOX12 inh 10.1%.
Screening CCOC(=O)C1CCN(C(=O)c2cc3c(ccc4ccccc43)o2)CC1 returned Mito fusion yeast 0.0%, FUS yeast rescue inactive, gsp agonist 1.6%[15.4 µM], ALOX12 inh -0.6% and gsp antagonist 5.6%.
For CCOC(=O)C1=C(C)N=c2s/c(=C/c3ccc(OCC(=O)O)cc3)c(=O)n2C1c1ccc(SC)cc1 (stereo not given) the results were Mito fusion yeast -3.9%.
`CC1Cc2cc(-c3csc(NC(=O)Cc4ccccc4)n3)ccc2N1S(C)(=O)=O` (stereo not given) gave Mito fusion yeast 3.7%, FUS yeast rescue inactive, gsp agonist -9.2%, ALOX12 inh 13.8% and gsp antagonist -6.1%.
Screening O=C(Nc1nc(-c2ccc(Cl)cc2)cs1)NC1CCCCC1 returned Mito fusion yeast inconclusive, gsp agonist -38.4%, ALOX12 inh 50.1µM* and gsp antagonist inconclusive.
Screening CCSc1ccccc1C(=O)Nc1ccc([N+](=O)[O-])cc1OC returned Mito fusion yeast inconclusive, FUS yeast rescue inactive, gsp agonist -6.9%, ALOX12 inh 39.8µM* and gsp antagonist 39.8µM*.
`CCN(c1ccccc1)S(=O)(=O)c1ccc(N2CCN(c3ccc(OC)cc3)CC2)nc1` gave FUS yeast rescue inactive, gsp agonist -47.1%, ALOX12 inh 18.6% and gsp antagonist -3.0%.
Screening O=C(Nc1nc2cc3c(cc2s1)OCCCO3)c1ccc(Br)cc1F returned ALOX12 inh -3.3%.
For OC(CNCCc1ccc(C(F)(F)F)cc1)COC(c1ccccc1)c1ccccc1 (stereo not given) the results were Mito fusion yeast -71.4%, FUS yeast rescue inactive, gsp agonist -35.3%, ALOX12 inh 14.1µM* and gsp antagonist 5.7%.
`Cc1cc(C)nc(N/C(=N\S(=O)(=O)Cc2ccccc2)Nc2ccccc2Br)n1` gave Mito fusion yeast 22.4µM*, FUS yeast rescue inactive, gsp agonist 28.7%, ALOX12 inh -7.7% and gsp antagonist 11.4%.
For Cc1cc(OCC(=O)NCCCO)c2c(C)c(C)c(=O)oc2c1 the results were ALOX12 inh -1.3%.
`O=[N+]([O-])c1ccc(S(=O)(=O)NCC(c2ccco2)N2CCc3ccccc3C2)cc1` (stereo not given) gave Mito fusion yeast 0.2%, FUS yeast rescue inactive, gsp agonist 6.7%[15.4 µM], ALOX12 inh 14.1µM* and gsp antagonist -19.4%.
`C/C=C(/C)C(=O)Nc1cccc(C2=NOC3(C2)C[C@H](C(N)=O)N(C(=O)c2ccc(Cl)cc2)C3)c1` (stereo not given in full) gave Mito fusion yeast 14.1µM*, FUS yeast rescue inactive, gsp agonist -42.9%, ALOX12 inh inconclusive and gsp antagonist 0.3%.
For COc1ccc(Nc2ccc3cc(S(=O)(=O)N4CCCC4)ccc3n2)cc1Cl the results were FUS yeast rescue inactive and ALOX12 inh -14.3%.
`O=C1c2ccccc2C(=O)N1c1cccc(-c2csc(Nc3ccc4c(c3)OCO4)n2)c1` gave Mito fusion yeast 18.9%.
`CCCCn1nc(C(=O)Nc2ncc(Cc3ccc(F)cc3)s2)ccc1=O` gave ALOX12 inh -3.7%.
`Fc1ccccc1-c1nnc([C@H]2CCN(Cc3cccc(OC(F)(F)F)c3)C2)o1` gave ALOX12 inh 51.1%[176 µM].
Screening CCOC(=O)C1=C(C)N=c2s/c(=C/c3ccc(OCC(=O)O)cc3)c(=O)n2C1c1ccc(F)cc1 (stereo not given) returned Mito fusion yeast 4.2%, FUS yeast rescue inconclusive, gsp agonist 41.3%, ALOX12 inh inconclusive and gsp antagonist 22.4µM*.
`Cc1ccc(C(=O)N/C(=C/c2ccco2)C(=O)Nc2cccc(C)c2)cc1` gave Mito fusion yeast 4.8%, FUS yeast rescue 31.6µM*, gsp agonist 9.5%, ALOX12 inh inconclusive and gsp antagonist -0.9%.
